Holding throughout (assay): NCI-60 one-dose screen, 48 h (100 = growth as untreated, 0 = no growth, -100 = all killed)
For one test, the system named is NCI-H23 lung. The settings on record: 10 µM unless noted.
Another test deals with NCI-H226 lung. Conditions: 10 µM unless noted.
The next test deals with NCI-H322M lung. The settings on record: 10 µM unless noted.
The next test concerns HOP-62 NSCLC. Conditions: 10 µM unless noted.
The next test deals with NCI-H460 lung. The settings on record: 10 µM unless noted.
The test system of the next test is HOP-92 NSCLC. Conditions: 10 µM unless noted.
A further test has as its system NCI-H522 lung. The settings on record: 10 µM.
The subject of a further test is 786-0 renal. The settings on record: 10 µM unless noted.
The next test concerns COLO 205 colon. The settings on record: 10 µM unless noted.
The subject of the next test is DU-145 prostate. Conditions: 10 µM unless noted.
Another test has as its system K-562 leukemia. Conditions: 10 µM unless noted.
The next test relates to MALME-3M melanoma. The settings on record: 10 µM unless noted.
In the next test the test system is MDA-MB-231 breast. The settings on record: 10 µM unless noted.
A further test concerns SF-268 CNS. The settings on record: 10 µM unless noted.
Another test deals with SF-295 CNS. Conditions: 10 µM unless noted.
A further test deals with SF-539 CNS. The settings on record: 10 µM unless noted.
For another test, the system named is UACC-257 melanoma. The settings on record: 10 µM unless noted.
The subject of a further test is M14 melanoma. The settings on record: 10 µM unless noted.
In another test the test system is RXF 393 renal. Conditions: 10 µM unless noted.
The test system of a further test is A549/ATCC NSCLC. Conditions: 10 µM unless noted.

SMILES strings stand for the structures. The panel holds about 83,000 compounds, 20% with a hit somewhere; the sample as a whole holds those more often.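 Cells were grown in 96-well plates and exposed to the test compound at a single concentration for 48 hours; results are reported as percent growth, with values below 10 considered active.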 A number with no mark means an inactive call. Active and inactive are the calls of the source.

For `O=C(c1ccc(N2CCOCC2)cc1[N+](=O)[O-])N1CCOCC1`, the growth is 97.2% with NCI-H23 lung; 97.9% with NCI-H226 lung; 111% in the test with NCI-H322M lung; 94.8% with HOP-62 NSCLC; 116% in the test on NCI-H460 lung; 94.3% with HOP-92 NSCLC. For the same compound, the growth in the test on NCI-H522 lung is 94%; in the test on 786-0 renal, 102%; in the test on COLO 205 colon it was 87.1%; with DU-145 prostate it was 114%; in the test with K-562 leukemia, 159%; in the test on MALME-3M melanoma, 103%. Moreover, the growth in the test with MDA-MB-231 breast is 134%; with SF-268 CNS, 110%; with SF-295 CNS, -38.9% (active); with SF-539 CNS, 107%; in the test with UACC-257 melanoma, 43.9%; in the test with M14 melanoma, 107%.
In the case of `Cc1ccc(S(=O)(=O)NCCN2c3nc4ccccc4cc3Sc3cc4ccccc4nc32)cc1`, the growth is 56.9% in the test with NCI-H23 lung; 65.6% in the test with NCI-H226 lung; 91.7% in the test on NCI-H322M lung; 55.8% in the test on HOP-62 NSCLC; 70.8% in the test with NCI-H460 lung; 15.7% in the test with HOP-92 NSCLC. For the same compound, the growth is 52.8% in the test with NCI-H522 lung; 61.9% with 786-0 renal; 113% in the test on COLO 205 colon; 87.9% in the test on K-562 leukemia; 128% in the test on MALME-3M melanoma; 36.8% in the test with MDA-MB-231 breast. Further, the growth in the test with SF-268 CNS is 52.4%; in the test with SF-295 CNS, 93.8%; in the test on SF-539 CNS it was 11.7%; with UACC-257 melanoma, 54.7%; in the test on M14 melanoma, 77.4%.
On to `Cc1ccc(OCC(=O)Nc2ccc(Oc3ccccc3)cc2)c([N+](=O)[O-])n1`, for which the growth in the test on NCI-H23 lung is 47%; with NCI-H226 lung, 68.8%; in the test with NCI-H322M lung it was 95%; in the test on HOP-62 NSCLC, 79.6%; with NCI-H460 lung it was 76.3%; with HOP-92 NSCLC, 73.7%. Besides, the growth in the test on NCI-H522 lung was 33.2%; with 786-0 renal, 66.3%; in the test on COLO 205 colon, 94.5%; with DU-145 prostate, 90.4%; in the test on MALME-3M melanoma, 87.7%; with MDA-MB-231 breast, 85.4%. Also, the growth is 66.1% in the test on RXF 393 renal; 86.5% in the test on SF-268 CNS; 89.5% in the test on SF-295 CNS; 78.3% in the test with SF-539 CNS; 74.7% in the test with M14 melanoma.
Take `CCOC(=O)CCC(=O)O[C@H]1[C@H](O[C@@H]2[C@@H](C)[C@H](O[C@H]3C[C@@](C)(OC)[C@@H](O)[C@H](C)O3)[C@@H](C)C(=O)O[C@H](CC)[C@@](C)(O)[C@H](O)[C@@H](C)C(=O)[C@H](C)C[C@@]2(C)O)O[C@H](C)C[C@@H]1N(C)C`: the growth is 99.6% with NCI-H23 lung; 97.2% in the test with NCI-H226 lung; 90.2% in the test with NCI-H322M lung; 94.6% in the test on HOP-62 NSCLC; 119% with NCI-H460 lung; 102% in the test with HOP-92 NSCLC. The growth in the test on NCI-H522 lung is 92.6%; with 786-0 renal it was 98.2%; in the test with COLO 205 colon it was 109%; in the test with DU-145 prostate, 119%; in the test on MALME-3M melanoma, 99.4%; in the test on MDA-MB-231 breast it was 106%. Also, the growth with RXF 393 renal is 110%; with SF-268 CNS it was 115%; in the test on SF-295 CNS, 104%; in the test on SF-539 CNS, 101%; in the test on UACC-257 melanoma, 113%; with M14 melanoma, 97.2%.
`C1CCC(C(CC2CCCCN2)C2CCCCC2)CC1` (stereo not given): the growth in the test with NCI-H23 lung was 9.26% (active); in the test with NCI-H226 lung, 28%; with NCI-H322M lung it was 49.8%; in the test with HOP-62 NSCLC, -81.6% (active); in the test with NCI-H460 lung, -84.3% (active); in the test on HOP-92 NSCLC it was -2.64% (active). The growth with NCI-H522 lung is -16.8% (active); in the test on 786-0 renal it was -86.7% (active); with COLO 205 colon it was -63.6% (active); in the test with DU-145 prostate, 14%; in the test on K-562 leukemia it was -64.9% (active); in the test on MALME-3M melanoma it was -73.2% (active). In addition, the growth is 1.11% (active) in the test with MDA-MB-231 breast; 49.9% in the test with SF-268 CNS; -62.9% (active) in the test with SF-295 CNS; -35.9% (active) in the test with SF-539 CNS; -88.2% (active) in the test on M14 melanoma.
`O=C(NC1CCS(=O)(=O)C1)c1ccc(C(=O)c2ccccc2)cc1` (stereo not given): the growth is 98.9% with NCI-H23 lung; 94.5% in the test on NCI-H226 lung; 128% in the test with NCI-H322M lung; 101% in the test on HOP-62 NSCLC; 104% in the test on NCI-H460 lung; 101% in the test on HOP-92 NSCLC. The growth with NCI-H522 lung was 90.9%; in the test on 786-0 renal, 101%; with COLO 205 colon it was 102%; with DU-145 prostate it was 128%; in the test with K-562 leukemia it was 108%; in the test on MALME-3M melanoma, 108%. Moreover, the growth in the test with MDA-MB-231 breast is 124%; with SF-268 CNS, 118%; in the test on SF-295 CNS it was 99.6%; with SF-539 CNS, 103%; in the test on UACC-257 melanoma it was 82.7%; in the test on M14 melanoma it was 98.6%.
For `COc1ccc(/C=C/C(=O)c2cccc(NS(C)(=O)=O)c2)cc1`, the growth in the test with NCI-H23 lung is 69.6%; in the test with NCI-H226 lung, 85.7%; in the test on NCI-H322M lung, 92.2%; with HOP-62 NSCLC it was 90.2%; in the test with NCI-H460 lung it was 96.4%; with HOP-92 NSCLC it was 60.5%. Moreover, the growth is 66.5% in the test with NCI-H522 lung; 75.7% with 786-0 renal; 102% in the test with COLO 205 colon; 42.6% with DU-145 prostate; 112% in the test with MALME-3M melanoma; 80.5% in the test on MDA-MB-231 breast. In addition, the growth in the test with SF-268 CNS was 82%; with SF-295 CNS, 92.1%; in the test on SF-539 CNS, 94.7%; in the test on M14 melanoma it was 97.3%.
For `CC1Cc2ccccc2N1C(=O)c1ccc(C(=O)c2ccccc2)cc1` (stereo not given), the growth with NCI-H23 lung is 98.3%; with NCI-H226 lung it was 78.1%; in the test on NCI-H322M lung, 91.2%; with HOP-62 NSCLC, 80.5%; in the test on NCI-H460 lung, 99.3%; in the test on HOP-92 NSCLC, 92%. Moreover, the growth in the test on NCI-H522 lung is 77.3%; in the test with 786-0 renal, 86.7%; with COLO 205 colon it was 97.1%; in the test with DU-145 prostate it was 79.7%; in the test on K-562 leukemia, 85.6%; with MALME-3M melanoma it was 73%. Also, the growth in the test on MDA-MB-231 breast is 91.3%; with SF-268 CNS, 92.1%; with SF-295 CNS, 84%; with SF-539 CNS it was 96.3%; in the test with UACC-257 melanoma, 30.1%; in the test with M14 melanoma it was 83.5%.
In the case of `COc1ccc2c(c1)C(=Nc1cc(OC)c(OC)c(OC)c1)C(=O)N2`, the growth was 96.6% in the test with NCI-H23 lung; 97.1% in the test with NCI-H226 lung; 108% with NCI-H322M lung; 36.1% with HOP-62 NSCLC; 116% in the test on NCI-H460 lung; 56.8% in the test on HOP-92 NSCLC. Moreover, the growth in the test with NCI-H522 lung was 89.9%; with 786-0 renal, 104%; with COLO 205 colon it was 92.5%; with K-562 leukemia, 102%; in the test on MALME-3M melanoma, 90.8%; in the test on MDA-MB-231 breast, 103%. Moreover, the growth was 98% in the test on SF-268 CNS; 171% in the test on SF-295 CNS; 103% with SF-539 CNS; 102% with UACC-257 melanoma; 101% in the test with M14 melanoma.
As for `N#CSCC1CC(O)(c2ccccc2)C(c2ccccc2)C(c2ccc(Cl)cc2)O1` (stereo not given), the growth with NCI-H23 lung was -78.6% (active); in the test on NCI-H226 lung, 19.7%; in the test with NCI-H322M lung, 52.3%; with HOP-62 NSCLC, 5.71% (active); in the test on NCI-H460 lung, -68.7% (active); in the test on HOP-92 NSCLC, -29.6% (active). For the same compound, the growth in the test on A549/ATCC NSCLC is -53.7% (active); in the test on 786-0 renal it was -74.3% (active); in the test on COLO 205 colon, -98.3% (active); with DU-145 prostate, -68.2% (active); with K-562 leukemia, -6.84% (active); in the test with MALME-3M melanoma, -80.8% (active). Besides, the growth was -52.2% (active) in the test on MDA-MB-231 breast; -91.5% (active) in the test on RXF 393 renal; -34.1% (active) with SF-268 CNS; -77.9% (active) in the test with SF-295 CNS; -96.4% (active) in the test on SF-539 CNS; -70.2% (active) in the test with UACC-257 melanoma. The growth with M14 melanoma is -77.8% (active).

The record behind these values is PubChem BioAssay (NCI).
